PubChem BioAssay

Assay: small-molecule microarray binders of probe aXIP, primary screen, biochemical, NeuroSMM set, 635/667 nm fluorescence (AID 1119);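 also: probe is the protein aXip251-270 applied at 1 µg/mL to compound-printed slides; binding of probe to printed compounds measured as 667 nm fluorescence plus signal to noise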
Conditions: higher = more signal, called active from +8 up or from −8 down

Composite Z-score, inactive:
O=C1C2C=CC(C(O)c3cc(C(F)(F)F)cc(C(F)(F)F)c3)N(Nc3ccc([N+](=O)[O-])cc3)C2C(=O)N1c1ccccc1 (stereo unspecified) -0.311, COCCOC(=O)N1C(=O)[C@@]2(c3cc(C#CC4(O)CCCCCC4)ccc31)[C@H](C(=O)N1CCCCCCC1)[C@H]1C(=O)O[C@H](c3ccccc3)[C@H](c3ccccc3)N1[C@@H]2c1ccc(OCCO)cc1 3.82, CC(C)CNC(=O)[C@@H]1c2ccccc2C(=O)N(Cc2cc(F)cc(C(F)(F)F)c2)[C@H]1c1ccc(CO)cc1 -0.161, CCOC(=O)[C@H]1C/C=C/C[C@H](C(=O)OCC)C(=O)O[C@H]2[C@@H](OC)O[C@H](CO)[C@@H](OC(=O)CCc3ccccc3)[C@@H]2OC1=O 0.476, C=CC[C@@]1(C(=O)O)N=C(c2ccc(OCCCO)cc2)O[C@@H]1c1ccccc1 1.76, CCOC(=O)[C@@H]1[C@@H]2C(=O)N(CC)C(=O)[C@@H]2C[C@@H]1Sc1ccccc1 -0.889, CC(C)CN1C(=O)[C@@]2(c3ccc([N+](=O)[O-])cc3)CC(=O)N(CC34CC5CC(CC(C5)C3)C4)[C@@H]2c2ccc(CO)cc21 -0.585, C=CC[C@@]1(C(=O)N2CCCCC2)N=C(c2ccc(OCCCO)cc2)O[C@@H]1c1ccccc1 -0.221, C=CCOC(=O)[C@H]1[C@@H]2C(=O)O[C@@H](c3ccccc3)[C@@H](c3ccccc3)N2[C@@H](c2ccc(OCCOC(=O)[C@H]3C[C@H]4C(=O)N[C@@H](Cc5ccccc5)C(=O)N4[C@H]3c3ccc(O)cc3)cc2)[C@]12C(=O)Nc1ccc(I)cc12 0.341, C=CC[C@@]12N=C(c3ccc(OCCCO)cc3)O[C@@H]1c1ccccc1N(CCS(=O)(=O)c1ccccc1)C2=O -0.32, CC(C)N1CC=CC23O[C@@H]4C=CCCOC(=O)C4[C@H]2C(=O)N(CCO)[C@@H]3C1=O (stereo partly specified) -0.455, CCOC(=O)C[C@H]1[C@H](OC(=O)c2ccc(-c3ccccc3)cc2)[C@@H](NC(=O)C2CCCCC2)c2cc(OCCCO)ccc2N1C(=O)c1ccccc1 -0.6, C=CCN1Cc2ccccc2C[C@@]2(N=C(c3ccc(OCCCO)cc3)O[C@H]2c2ccccc2)C1=O 0.667, O=C1O[C@H](c2ccccc2)[C@H](c2ccccc2)N2[C@H]1[C@@H](C(=O)O)[C@]1(C(=O)Nc3ccccc31)[C@H]2c1ccc(O)cc1 -0.0012, CN(C)CCCNC(=O)[C@@]1(C)c2ccccc2C(=O)N(Cc2cc(C(F)(F)F)cc(C(F)(F)F)c2)[C@H]1c1ccc(CO)cc1 0.222, CCOC(=O)C[C@H]1[C@H](OC(=O)c2ccc(C(=O)c3ccccc3)cc2)[C@@H](NC(=O)c2ccc3ccccc3c2)c2cc(OCCCO)ccc2N1C(=O)c1ccccc1 0.224, Cc1c(NC(=O)/C(C#N)=C/C=C/c2ccccc2[N+](=O)[O-])c(=O)n(-c2ccccc2)n1C -0.148, C=CC[C@]12N=C(c3ccc(OCCCO)cc3)O[C@H]1c1ccccc1N(C)C2=O 2.56, CC(C)CCC[C@@H](C)[C@H]1CC[C@@]2(C)C3=C(CC[C@]12C)[C@@]1(C)CC[C@H](OC(=O)c2ccc(Br)cc2)C(C)(C)C1CC3 (stereo partly specified) -0.174, Cc1ccc(F)cc1S(=O)(=O)N[C@@H]1CCN(Cc2ccc(Oc3ccccc3)cc2)C1 -0.608, COC(=O)[C@H](Cc1ccccc1)N1CC(/C=C/C2CC2)=C[C@@H]1[C@@H](O)Cc1ccccc1 -0.325, CCN(CC)c1ccc(N2CC=CC34O[C@@H]5/C=C\CCC(C)OC(=O)C5[C@H]3C(=O)N(CCO)[C@@H]4C2=O)cc1 (stereo partly specified) 0.736, Cc1ccc(S[C@]2(C(=O)NC3CC3)CC(=O)N(Cc3ccccc3Cl)[C@@H]2c2ccc(CO)cc2I)cc1 0.331, C[C@]1(C(=O)NCCN2CCOCC2)c2ccccc2C(=O)N(Cc2ccc(OC(F)(F)F)cc2)[C@H]1c1ccc(CO)cc1 0.456, C[C@H]1C2=C3C(CC[C@H]4C(OCc5ccc(F)cc5C(F)(F)F)OC[C@](C)([C@@H]34)N(C(=O)OC(C)(C)C)C2)C2COC(=O)OCC21 (stereo partly specified) -0.0452, COCCOC(=O)N1C(=O)[C@@]2(c3cc(C#CCNC(N)=O)ccc31)[C@H](C(=O)N1CCCCCCC1)[C@H]1C(=O)O[C@H](c3ccccc3)[C@H](c3ccccc3)N1[C@@H]2c1ccc(O)cc1 0.559, Cc1ccc(C(C)CC(O)C2C=CC3C(=O)N(c4ccccc4)C(=O)C3N2Nc2ccc(C(C)C)cc2)o1 (stereo unspecified) -0.263, CC=CC(O)C1C=CC2C(=O)N(C)C(=O)C2N1Nc1ccc([N+](=O)[O-])cc1[N+](=O)[O-] (stereo unspecified) 0.236, O=C(O)[C@]1(Cc2ccccc2)N=C(c2ccc(OCCCO)cc2)O[C@@H]1c1ccccc1 -0.191, [N-]=[N+]=NCc1ccccc1[C@H]1OC(c2ccc(OCCCO)cc2)=N[C@@]1(CCS(=O)(=O)c1ccccc1)C(N)=O 0.0553, Cc1c(NC(=O)/C(C#N)=C/C=C/c2ccc(N(C)C)cc2)c(=O)n(-c2ccccc2)n1C 1.02, COc1ccc([Si](C)(C)[C@@H]2[C@@H](CCO)O[C@]3(C(=O)N(Cc4cccc(N5C(=O)c6cccc7cccc5c67)c4)c4ccccc43)[C@H]2C)cc1 -0.139, COc1c(C)cc(-c2cc3c(c(Cc4ccccc4)n2)[Si](C(C)C)(C(C)C)OC3)cc1C -0.014, CON(C)C(=O)C=C1C[C@@H](c2cccc(Cl)c2)O[C@@H](c2cccc(Cl)c2)O1 0.294, COc1ccc(NN2C(C(O)c3ccccn3)C=CC3C(=O)N(C4CCCCC4)C(=O)C32)cc1 (stereo unspecified) 0.0797, CC(=O)n1cc(C(O)C2C=CC3C(=O)N(c4ccccc4)C(=O)C3N2Nc2ccccc2)c2ccccc21 (stereo unspecified) 0.197
